The text below walks through data of PubChem BioAssay AID488841 (Sanford-Burnham Center for Chemical Genomics, 2010).

About 380 (27%) of roughly 1,400 compounds were called active.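 The calls were made as follows: active = mean inhibition above 50% across duplicate retests at 10 µM; inactive = the rest.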 This is one part of the list.

In general, inhibition refers to the share of the control response that was lost under treatment.

This assay is described as follows: inhibition of NALP1/ASC/caspase-1 reporter signal in yeast, confirmation, NALP1 inhibitor project, S. cerevisiae, luminescence, single concentration (AID 488841).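 Also: plate controls were DMSO in galactose medium for no effect and cells in plain SD medium for full effect.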 As to conditions: S. cerevisiae NALP1/ASC/Caspase-1 reporter, beta-gal luminescence; at 10 µM; stronger effect = higher value.
Consider `O=C1c2ccccc2C(O)N1c1cccnc1` (configuration not stated), for which the inhibition is 27.9% (inactive). Take `COC(=O)c1cccc(NC(=O)/C=C/c2ccc3c(c2)OCO3)c1`: the inhibition is 60.6% (active). Under `CC(=O)NS(=O)(=O)c1ccc(NC(=O)CSc2ccccc2)cc1` stands 8.45% (inactive).

Regarding `CCC1(CC)Cc2ccccc2C(Nc2c(C)n(C)n(-c3ccccc3)c2=O)=N1`, the inhibition is 21.4% (inactive). Consider `CC(=O)c1ccc(NC(=O)Nc2ccc(Cl)cc2)cc1`, for which the inhibition was 53.4% (active). Under `CCOC(=O)c1c(C)n(C)c2cc(-c3ccc(C)cc3)c(O)cc12` stands 24.9% (inactive); under `COc1ccc(Cc2ccc(OC)c(N)c2)cc1N`, 36.5% (inactive); under `O=C(Nc1ccccc1)N1CCc2ccccc2C1`, 62% (active). Consider `Cn1nnc(NC(=O)/C=C/c2ccco2)n1`, for which the inhibition is 35% (inactive). With `O=C(CSc1nnnn1C1CCCCC1)N1c2ccccc2Sc2ccccc21`, the inhibition is 35.8% (inactive). Turning to `Nc1c(Cl)ncnc1N/N=C/c1ccccn1`, the inhibition was 71.3% (active). Consider `CC1CCCN(CCCOc2ccc(Cl)cc2Br)C1` (configuration not stated), for which the inhibition is 56.8% (active). Under `COc1ccc(C)cc1NC(=O)c1ccc(OC(F)F)cc1` stands 59.4% (active); under `CCOC(=O)c1c(/N=C/c2cc(OC)cc([N+](=O)[O-])c2O)sc(C)c1C`, 44.5% (inactive).

Consider `CCOC(=O)c1nnc(-c2ccc(C)cc2)nc1Sc1ccc(Cl)cc1`, for which the inhibition is 10.3% (inactive).

`CC/C(=N\NC(=O)c1ccccc1Cl)c1ccc(Br)s1`: the inhibition is 38.6% (inactive).

On to `O=[N+]([O-])c1ccc(-n2nnnc2-c2ccccc2)cc1`, for which the inhibition was 0.15% (inactive). Next, `COC(=O)CCn1nnc(-c2ccc(C(C)C)cc2)n1`: 38.5% (inactive). Under `Cc1ccc(NC(=O)CSC2=Nc3ccccc3C3CC=NN23)c(C)c1` (configuration not stated) stands 41.9% (inactive). On to `COc1ccc(S(=O)(=O)N2CCOC2CNC(=O)C(=O)NCCCN2CCOCC2)cc1C` (configuration not stated), for which the inhibition was 36.4% (inactive). Next, `COCCNC(=O)c1ccc(C)c(S(=O)(=O)Nc2ccc(C)cc2)c1`: 32.9% (inactive); `O=C(OC1CCOC1=O)c1cc(-c2ccc(Br)cc2)nc2ccccc12` (configuration not stated): 21% (inactive). Under `Cc1cccc2sc(N(CCCN(C)C)C(=O)CCS(=O)(=O)c3ccccc3)nc12` stands 69.6% (active); under `CCOC(=O)CNC(c1ccccc1)c1cc(Br)ccc1NC(=O)CCN1CCOCC1` (configuration not stated), 27.6% (inactive); under `CN(C)CCNC(=O)COc1ccc(Cl)cc1Cl`, 25.2% (inactive).

Consider `CCOC(=O)/C(=C/c1ccc(OC(=O)c2ccccc2)cc1)C(C)=O`, for which the inhibition was 55.4% (active). Next, `C/C(=N/Nc1ccc([N+](=O)[O-])cc1)c1ccc(C)cc1C`: 49% (inactive); `CC(C)Oc1ccc(NC(=O)CCC(=O)O)cc1`: 21.6% (inactive).

Consider `COC(=O)C(CCSC)NC(=O)Cn1ncc2c(=O)oc3ccccc3c21` (configuration not stated), for which the inhibition is 35.1% (inactive). Next, `CC1Cc2ccccc2N1CC(=O)Nc1ccc2c(c1)OC(F)(F)O2` (configuration not stated): 30.3% (inactive); `Cc1ccccc1OCCCSc1nc2ccccc2[nH]1`: 63% (active). Take `O=C1CN(c2nnnn2-c2ccccc2)CCN1`: the inhibition is 35% (inactive). Under `O=C(Nc1nc2c(c(=O)[nH]1)CCCC2)C1CC1` stands 27% (inactive).

On to `COc1ccc(NC(=O)c2ccc(C)cc2)c(OC)c1`, for which the inhibition is 37.7% (inactive). Under `Cc1ccc(-c2csc(NC(=O)c3ccc(F)cc3)c2C(=O)O)cc1` stands 89.8% (active); under `CCC(=O)Nc1cccc(-c2nc3ccccc3o2)c1`, 69.3% (active); under `CC(C)C(NC(=O)CN1C(=O)c2ccccc2S1(=O)=O)C(C)C`, 21.5% (inactive). For `CC1(O)N(Cc2ccccc2)C(=O)OC12CCCCC2` (configuration not stated), the inhibition is 29.2% (inactive). Consider `CCOCC(O)CNC(=O)c1ccc(OC2CCN(C(=O)c3cccnc3)CC2)cc1` (configuration not stated), for which the inhibition is 29.6% (inactive). Under `Cc1ccsc1/C=N/NC(=O)c1ccco1` stands 38.9% (inactive). Next, `Cn1c(SCC(=O)NC(c2ccccc2)c2ccccc2)nnc1-c1cccs1`: 34% (inactive); `CCC(C)c1ccc(OCCn2ccnc2)cc1` (configuration not stated): 58.6% (active).

As for `COc1ccc(CC2(C)OC(c3ccc(C)cc3)=NN2C(C)=O)cc1` (configuration not stated), the inhibition is 55.5% (active). Next, `CN1CCN(C(=S)Nc2ccc(Cl)c(Cl)c2)CC1`: 24.9% (inactive). For `Cn1c(/C(C#N)=C/C2CC=CCC2)nc2ccccc21` (configuration not stated), the inhibition was 37% (inactive).

With `Cc1ccc(Nc2nc(N)c([N+](=O)[O-])c(NCc3ccco3)n2)cc1C`, the inhibition was 60.3% (active). Take `CCCCNC(=O)COC(=O)c1ccc(Cl)c(S(N)(=O)=O)c1`: the inhibition is 25.9% (inactive). `Cc1ccc(C(=O)O)cc1N=Cc1cc(Br)cc(Br)c1O`: the inhibition was 59% (active). Under `C=CCn1c(=O)c2ccc(C(=O)NCc3ccccc3)cc2n(Cc2ccccc2Cl)c1=O` stands 27% (inactive); under `O=C(NNC(=O)c1ccc(-c2ccccc2)cc1)Nc1ccc(F)cc1F`, 20.4% (inactive); under `CCOC(=O)/C(=N\Nc1ccc(Cl)cc1)c1csc(Nc2ccccc2)n1`, 27.4% (inactive). On to `Cc1ccc(C(=O)c2c(NC(=O)c3ccncc3)sc3c2CCCC3)cc1`, for which the inhibition was 51% (active).

Turning to `COc1ccc(/C=N/NC(=O)c2csc(-n3nc(C)cc3C(F)(F)F)n2)cc1`, the inhibition is 17.9% (inactive).

Take `CC(C)N(C)CCOC(=O)c1ccccc1Br`: the inhibition was 30.6% (inactive). Next, `NC(=O)C1(N2CCCCC2)CCN(Cc2nc(-c3cccs3)no2)CC1`: 37.5% (inactive); `C=CCSc1nsc(NC(=O)Nc2ccc(F)cc2)n1`: 97.7% (active); `CN(Cc1ccccc1)c1ncnc2c1cnn2-c1ccccc1`: 49.5% (inactive).

Turning to `CCCCn1cnc2c1c(=O)[nH]c(=O)n2CCCC`, the inhibition was 21.8% (inactive). Under `O=C(Cc1coc2cc3c(cc12)CCC3)NCC1(N2CCCCC2)CCCCC1` stands 22.9% (inactive). Next, `N#Cc1ccc(NC(=O)Nc2ccc(Cl)cc2)cc1`: 67% (active); `Cc1cc(C)cc(-n2nnc(C(=O)NCc3ccccc3)c2N)c1`: 34.6% (inactive). Next, `CCOC(=O)CSc1nnc(-c2ccccc2)c(=O)[nH]1`: 33.8% (inactive). `CCOc1cccc(N2C(=O)CC(N3CCN(c4ccc(S(=O)(=O)CC)cc4)CC3)C2=O)c1` (configuration not stated): the inhibition was 30.9% (inactive).

For `CC(C)C(=O)Nc1ccc(Nc2ccccc2)cc1`, the inhibition was 58.4% (active). Next, `CCOc1ccccc1C1CC(=O)NC(SCC(=O)Nc2nccs2)=C1C#N` (configuration not stated): 10.4% (inactive). For `COC(=O)N/N=C/c1ccc(OC(=O)c2ccco2)c(OC)c1`, the inhibition is 22.6% (inactive). Take `CC(NC(=O)Nn1cnnc1)(C(F)(F)F)C(F)(F)F`: the inhibition was 9.3% (inactive). With `CN(C)c1ccc(/C=C/c2ccc3ccccc3[n+]2C)cc1`, the inhibition is 85.5% (active). Under `N#C/C(=C\c1ccc([N+](=O)[O-])o1)c1nc2ccccc2[nH]1` stands 24.8% (inactive); under `Cc1cccc(OC(=O)c2cn(C)nc2C(F)(F)F)c1C`, 43.7% (inactive); under `Cc1n[nH]c(C)c1S(=O)(=O)N1CCN(C2CCCCC2)CC1`, 16.5% (inactive). Under `CCOC(=O)c1nc(C)sc1-c1ccnn1S(=O)(=O)c1ccc(C)cc1` stands 29.4% (inactive).

Consider `O=C(Nc1ccc2c(c1)Cc1ccccc1-2)c1ccncc1`, for which the inhibition was 64.8% (active). Next, `O=C(c1ccccc1-c1ccccc1)N1CCN(c2ccccn2)CC1`: 29.1% (inactive); `Clc1ccc2c(N/N=C/c3ccccc3Br)ccnc2c1`: 39% (inactive); `CC(C)(C)C1=CC(=O)C(=O)C(C(C)(C)C)=C1`: 20% (inactive).

Regarding `O=C1O/C(=C/c2ccccc2)c2ccccc21`, the inhibition is 73.8% (active). Turning to `O=C1c2ccccc2C(=O)c2c1ncn2-c1ccccc1`, the inhibition was 24.1% (inactive). In the case of `CCSc1nnc(-c2cnn(-c3ccccc3)c2-n2cccc2)n1C`, the inhibition was 26.1% (inactive). Under `COC(=O)c1ccc(NC(=O)C(=O)N2CCCC2)cc1` stands 45.1% (inactive); under `O=C(COc1ccc(Cl)cc1)Nc1ccc2c(c1)CCC2`, 39.6% (inactive). Next, `C=CCCCCc1nc2ccccc2c(=O)n1N`: 33% (inactive). Take `CCc1cccc2c(C(=O)COC(=O)c3ccccc3)c[nH]c12`: the inhibition is 40% (inactive).

With `COc1ccc(N2CCN(CCNC(=O)Nc3ccc(Cl)cc3)CC2)cc1`, the inhibition was 22.3% (inactive).

With `CC1CCC2C(=O)N(c3ccc(C(=O)Oc4cccc5cccnc45)cc3)C(=O)C2C1` (configuration not stated), the inhibition is 31.1% (inactive). Turning to `O=C(O)Cn1nc(-c2ccccc2)oc1=O`, the inhibition was 27.4% (inactive). Next, `O=C(c1nnsc1S(=O)c1ccc(Cl)cc1)N1CCOCC1` (configuration not stated): 76.7% (active); `COc1ccc(CNCCC(c2ccc(F)cc2)c2ccc(OC)cc2)cc1` (configuration not stated): 65.8% (active); `Cc1ccc(C(=O)Oc2ccc3c(c2)ncn3C)cc1`: 47.5% (inactive). With `Nc1ccc2c(c1)C/C(=C/c1ccco1)C2=O`, the inhibition is 18.6% (inactive).

As for `O=c1c(Br)c(N2CCCC2)cnn1-c1ccccc1`, the inhibition is 41.4% (inactive). Next, `O=C(CSc1ncn[nH]1)NC12CC3CC(CC(C3)C1)C2`: 22.3% (inactive); `CCCCNCCOCCOc1ccc(Cl)cc1Br`: 48% (inactive). Next, `O=C(NC(=S)Nc1cccnc1)c1cc2ccccc2o1`: 55.4% (active).

In the case of `CCN1CCN(c2cc(C(C)C)nc3c(-c4ccccc4)c(C)nn23)CC1`, the inhibition is 40.4% (inactive). Under `O=C(Nc1cccc(N=Cc2cc(Br)cc(Br)c2O)c1)c1ccco1` stands 39.2% (inactive). As to `CCOc1cc(CNCc2ccncc2)cc(Br)c1OCc1ccc(F)cc1`, the inhibition was 69.7% (active).
